DT40 TDP1 no CPT: qHTS for Inhibitors of human tyrosyl-DNA phosphodiesterase 1 (TDP1): qHTS in cells in absence of CPT | DT40 Tdp1-/- hTDP1 cells, no CPT, ATP luminescence, 48 h | Potency, µM (highest dose often 46.2 µM), actives largely listed as inhibitors | 420,000 compounds, 15% hits | AID 686978, 2013; further: nearly all actives have a fitted effect of over 55% in size
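A cellular qHTS used chicken DT40 cells lacking endogenous Tdp1 but carrying stably transfected human TDP1. Compounds were applied without camptothecin, and cell growth kinetics were judged by ATP-dependent luminescence after ≥48 hr.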
ClpP mod: qHTS Assay for Activators of ClpP; AID 651965, 2013; purified B. subtilis ClpP, FRET peptide cleavage, 20 min; ATP-dependent Clp protease proteolytic subunit (Bacillus subtilis (strain 168)), P80244; 340,000 compounds, 1.9% hits; Potency, µM (top dose mostly 57.5 µM); active means well fitted falling curve with a large enough effect; inconclusive means small, poorly fitted or top-dose-only effect; inactive means no such curve, though single readings can be large or run the other way; further: the source files actives as falling curves though it sought activators and does not explain the sign; nearly all actives have a fitted effect of over 65% in size
Target sequence (P80244 whole entry, looked up): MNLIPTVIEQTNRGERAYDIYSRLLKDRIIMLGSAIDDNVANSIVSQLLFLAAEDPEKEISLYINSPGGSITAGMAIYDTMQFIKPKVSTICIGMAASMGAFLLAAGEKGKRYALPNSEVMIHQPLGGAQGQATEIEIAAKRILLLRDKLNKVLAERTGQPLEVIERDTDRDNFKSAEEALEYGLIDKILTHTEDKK
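FRET quenching reversal measured ClpP activation: 10 microg/mL B. subtilis ClpP at pH 8 with the FRET-FV decapeptide, read at 430 nm after 320 nm excitation. The 20-min minus 0-min signal was scaled between DMSO/no-enzyme wells and ADEP (5.8 microM final).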
TDP1 inh: inhibitors of human tyrosyl-DNA phosphodiesterase TDP1; AID 485290; Potency, µM (titrated, usually from 130 µM), usual class: inhibitors; Q9NUW8; recombinant TDP1, AlphaScreen DNA substrate cleavage; 350,000 compounds, 0.28% hits; further: nearly all actives have a fitted effect of over 40% in size
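Signal: AlphaScreen proximity between streptavidin donor and anti-FITC acceptor beads on intact substrate. Reaction: Tdp1 1 nM, substrate 15 nM final, 5 min RT after 15 min compound preincubation.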
TDP1 cell CPT: growth inhibition of DT40 Tdp1-/-;hTDP1 cells with camptothecin (screen for TDP1 inhibitors); chicken DT40 Tdp1-/-;hTDP1 cells + 20 nM CPT, ATP luminescence, 48 h; Potency, µM (series often up to 46.2 µM), usual class: inhibitors; 420,000 compounds, 12% hits; AID 686979; further: nearly all actives have a fitted effect of over 55% in size
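Chicken DT40 Tdp1-/- cells complemented with human TDP1, 400 cells/well, exposed to compounds plus 20 nM camptothecin for at least 48 h at 37 C; viability read as ATP content by CellTiter-Glo luminescence.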
Numbers stand for hits; i = inactive; ? = inconclusive; nt = no result shown; ! = a repeat was not active; [ ] = remark or other dose. Shown are actives, neighbours in structure and some others; about 17% of the full set was active somewhere. Unless noted, the call rests on the fitted dose curve; in most records, active means well fitted curve in the direction sought with a large enough effect; inconclusive means small, poorly fitted or top-dose-only effect, or another doubt; inactive means no such curve, though single readings can be large; an effect the other way counts as inactive or inconclusive.

SMILES	DT40 TDP1 no CPT	ClpP mod	TDP1 inh	TDP1 cell CPT
COc1ccc(-c2noc(CSc3nnc(C)n3-c3ccc(C)cc3)n2)cc1	?	i	i	?
Cc1nc(CN2CCN(C(=O)c3ccc(C(C)(C)C)cc3)CC2)cs1	10µM	i	i	?
CN(C)C(CNC(=O)c1cccc(S(=O)(=O)N2CCN(c3ccc(F)cc3)CC2)c1)c1ccccc1 (configuration not stated)	9.2µM	nt	nt	14.6µM
CCCCCCN1C2=NCCCN2c2ccccc21	16.4µM	i	i	18.4µM
CCN(CC)c1ccc(NC(=O)CN2CCN(CC(=O)Nc3ccccc3OC)CC2)cc1	?	i	i	23µM
CC1Cc2cc(S(=O)(=O)CCC(=O)Nc3cccc(F)c3)ccc2N1C(=O)C1CC1 (configuration not stated)	?	i	i	?
CCn1cc(S(=O)(=O)c2ccc(OC)cc2)c(=O)c2cc(F)c(N3CCCCCC3)cc21	?	i	i	?
Cc1c(C(=O)N2CCN(c3cccc(Cl)c3)CC2)cccc1[N+](=O)[O-]	16µM	i	i	16µM
CN(C(=O)COC(=O)CCc1c[nH]c2ccccc12)c1ccccc1	i	i	nt	i
CCOCCCNC(=S)N1CCCN(c2nc3cc(C)cc(C)c3cc2C#N)CC1	21µM	nt	i	18µM
C[C@@H]1CN([C@H](C)CO)C(=O)c2cc(Br)cnc2O[C@@H]1CN(C)C(=O)Nc1ccccc1	i	i	nt	i
CCc1ccc(S(=O)(=O)c2nnn3c2nc(Nc2ccc(F)cc2)c2cc(Cl)ccc23)cc1	5.17µM	i	i	3.66µM
COc1ccc(N2CCN(C(=O)c3oc4ccccc4c3NC(=O)Cc3cccc(OC)c3)CC2)cc1	?	i	i	?
C[C@@H]1CCCCO[C@H](CN(C)C(=O)Nc2ccc(C(F)(F)F)cc2)[C@@H](C)CN([C@H](C)CO)C(=O)c2cc(NC(=O)c3ccncc3)ccc2O1	14.6µM	i	nt	20.6µM
CCOc1ccc(NC(=O)c2cnn3c2NC(c2ccccc2)=CC3c2cccc(OC)c2OC)cc1 (configuration not stated)	?	i	i	?
O=[N+]([O-])c1ccc(N=Nc2ncc[nH]2)cc1	0.731µM	i	nt	0.92µM
COc1ccc(NC(=O)C(=O)NCCN2CCN(C(=O)c3ccc(C)cc3)CC2)cc1	i	nt	i[0.0935 µM]	i
CCCNC(=O)OC[C@@H]1O[C@H](CCO/N=C\[C@@H](OC)[C@H](C)/C=C\CC(=O)OC)C=C[C@@H]1Oc1ccc(OC)cc1	nt	nt	i[21 µM]	nt
Cc1cccc(N2CCN(C(=O)c3ccc(-n4cncn4)c([N+](=O)[O-])c3)CC2)c1C	i	i	i	21µM
CCOc1ccccc1N(CC(=O)N1CCCCCC1)S(=O)(=O)c1ccc(C)cc1	?	i	i	23µM
O=C(Nc1ccccc1C(=O)O)c1cccc(NC(=O)c2ccccc2Cl)c1	?	i	nt	i
COc1ccc(OC)c(NC(=O)Cn2c(=O)c3cccn3c3ccccc32)c1	12µM	i	i	?
COc1ccc(N2CCN(C(=O)CCn3c(=O)[nH]c4cc(OC)c(OC)cc4c3=O)CC2)cc1	i	i	i	i
Cc1ccccc1S(=O)(=O)Nc1ncc(C(F)(F)F)cc1Cl	i	nt	i	i
O=C(c1ccc(-c2nnc(Nc3cccc(Cl)c3)c3ccccc23)cc1)N1C[C@H]2C[C@H](C1)c1cccc(=O)n1C2	16µM	i	i	?
SMILES	DT40 TDP1 no CPT	ClpP mod	TDP1 inh	TDP1 cell CPT
COc1ccc(CNC(=O)Cc2cccs2)cc1	i	i	i	i
O=C(NC1CCCC1)C(c1ccc(F)cc1)N(Cc1ccc(F)cc1)C(=O)CCl (configuration not stated)	4.61µM	i	i	3.26µM
COc1ccc(Oc2ccc(-c3ccn[nH]3)cc2)cc1	i	i	i	i
COc1ccc(CCNC(=O)CCCn2c(=O)c3ccccc3n(Cc3cccc(Cl)c3)c2=O)cc1OC	?	i	i	?
CCOC(=O)Cc1nnc(NC(=O)c2ccccc2OC)s1	i	i	i	i
O=[N+]([O-])c1cc(C=NN2CCCCCC2)ccc1Cl	?	28µM	nt	i
COc1cc(C(=O)OCCCN2CCCN(CCCOC(=O)c3cc(OC)c(OC)c(OC)c3)CC2)cc(OC)c1OC	24µM	i	i	17µM!
NS(=O)(=O)c1cc2c(cc1Cl)N[C@@H](CC1CCCC1)NS2(=O)=O	nt	nt	i	nt
COCCCNc1oc(/C=C/c2ccccc2)nc1C#N	i	nt	nt	i
COCc1ccc(C(=O)N2CCCC(Nc3ccc(C(C)C)cc3)C2)o1 (configuration not stated)	18µM	i	i	?
CCOc1ccc(NC(=O)CN2CCN(CC(=O)Nc3ccccc3OC)CC2)cc1	?	i	nt	?
CCC1CN(C(=O)N2CCC(C(=O)NCc3cccc(C)c3)CC2)c2ccccc2O1 (configuration not stated)	21µM	i	i	16µM
CSc1ccc(CCNC(=O)c2ccc3c(c2)nc2n3CCC(C)C2)cc1 (configuration not stated)	13µM	i	i	20.6µM
CN(C)C(=O)CCc1ccc2c3c([nH]c2c1)[C@]1(C)[C@@H](C(=O)N2CCOCC2)C[C@H](CC(=O)NC(C)(C)C)C(=O)N1CC3	i	i	i	i
CC(C)CCNC(=O)c1c2c(nc3ccccc13)C(=O)N(C1CCCCC1)C2	?	i	i	?
Cc1oc(-c2ccc(-c3ccccc3)cc2)nc1CN1CCN(CC(=O)N(C)C)CC1	i	i	i	i
O=C(CNC(=O)Cc1ccccc1)N=Nc1c(O)[nH]c2ccccc12	i	nt	i	i
Cc1nc2sc(C(=O)NCc3ccc(Cl)cc3)c(NC(=O)c3ccccc3)c2c(C)c1C	?	i	i	13µM
O=C1c2cccc3cc([N+](=O)[O-])cc(c23)C(=O)N1/N=C/c1ccc(O)cc1O	16µM	nt	i	?
CCOc1ccccc1N(CC(=O)N1CCC(C)CC1)S(=O)(=O)c1ccc(C)cc1	15µM	i	i	9.2µM
CC(=O)N1CC(=O)N=C1SCC(=O)Nc1nc(-c2ccccc2)c(-c2ccccc2)s1	13µM	?	i	18.4µM
